Results from PubChem BioAssay AID1347075 (National Center for Advancing Translational Sciences (NCATS), 2019).
About 5,500 (1.4%) of roughly 400,000 compounds were called active. About 9% were inconclusive and are not listed. This is one part of a sample in which actives are shown more often than they occur. Calls follow the shape of the dose curve; as a rule, active = well fitted cell-killing curve with a large enough effect; inconclusive = small, poorly fitted or top-dose-only effect, or effect the other way; inactive = flat fitted curve, though single readings scatter.

test: qHTS assay for MDR1-selective chemotherapeutics: Primary screen using the parental adenocarcinoma cell KB-3-1; details: KB-3-1 viability, CellTiter-Glo ATP luminescence, 72 h; series mostly up to 46.1 µM; activity change, negative = cytotoxic: at the top concentration; also: nearly all actives have a fitted effect of over 60% in size
How it was run: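 Multi-concentration cytotoxicity screen in KB-3-1 cells grown in DMEM lacking phenol red with 10% FBS. After 72 h at 37 °C with compound, ATP-dependent luminescence was recorded.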
% is scaled to controls: 0 for no effect and ±100 for the full control effect; potency is read from the fitted curve at half-maximal effect.

Compound	activity change, negative = cytotoxic	Potency
Cc1ccccc1CSCCNC(=O)C1CCN(S(=O)(=O)Cc2ccccc2)CC1	5.62% (inactive)	–
COc1cc2c(=O)c(S(=O)(=O)c3ccc(C(C)C)cc3)cn(Cc3ccccc3C)c2cc1OC	9.54% (inactive)	–
Cc1ccc2oc(=O)c3cnn(CC(=O)N4CCN(c5cccc(Cl)c5)CC4)c3c2c1	-1.01% (inactive)	–
CN(C)c1ccc(/C=C/c2sc3ccccc3[n+]2CCCCBr)cc1	–	1.3 µM (active)
O=C(Nc1nc2ccc([N+](=O)[O-])cc2s1)c1ccc(S(=O)(=O)N2CCCc3ccccc32)cc1	–	2.06 µM (active)
Cc1cc(-c2ccc(C)c(S(=O)(=O)N3c4ccccc4CC3C)c2)on1 (stereo not drawn)	–	14.6 µM (active)
O=C1CCC[C@@H]2C[C@@]3(C[C@@H]4CCN1[C@H]24)Nc1ccccc1NC3=NCc1ccccc1	6.89% (inactive)	–
CN(CCC#N)c1ccc(C=O)cc1	0% (inactive)	–
CCOC(=O)c1nnn(CC(=O)NC(=O)Nc2ccccc2F)c1C(=O)OCC	18.1% (inactive)	–
COc1nc(N=C(N)N)nc2c(C)cccc12	-14.6% (inactive)	–
CC1CCCCN1Cc1c(O)ccc2c(=O)c(-c3cccc(Cl)c3)c(C(F)(F)F)oc12 (stereo not drawn)	11.9% (inactive)	–
Cc1cn(C)c(CC(=O)NCc2ccccc2)c1C(=O)O	0.565% (inactive)	–
CN(C)S(=O)(=O)c1ccc(C(=O)N(Cc2cccnc2)c2nc3c(F)cc(F)cc3s2)cc1	10.1% (inactive)	–
COc1ccc2nc(N3CCN(C(=O)c4ccc([N+](=O)[O-])o4)CC3)sc2c1	–	16.4 µM (active)
CN(c1ccccc1)S(=O)(=O)c1cccc(NC(=O)Cc2ccc(Cl)cc2)c1	–	23.1 µM (active)
Cc1cc(C)c(NC(=O)Cn2c(SCC(=O)NCc3ccccc3)nc3ccccc32)c(C)c1	10.2% (inactive)	–
CC(OC(=O)/C=C/c1ccccc1)C(=O)NC1CCCCC1C (stereo not drawn)	1.76% (inactive)	–
CC1CCCCN1CC(=O)N1CCCc2c1c(=O)oc1ccc(OCc3ccccc3)cc21 (stereo not drawn)	-3.44% (inactive)	–
CC(=N\NC(=O)c1cc(Br)ccc1O)/C(=N/O)C(=O)Nc1ccccc1	-43.4% (inactive)	–
CCOC(=O)C/C(C)=N\Nc1ccc([N+](=O)[O-])cc1[N+](=O)[O-]	-5.18% (inactive)	–
Cc1cc(C)n2ncc(C(=O)Nc3cccc(C#N)c3)c2n1	0% [at 9.22 µM] (inactive)	–
Cc1ccc(C(=O)C[n+]2cc(-c3ccccc3)n3c2CCCCC3)cc1	–	8.2 µM (active)
Cc1cc(C)cc(Nc2ncnc3onc(-c4ccc(F)cc4)c23)c1	-3.07% (inactive)	–
Cc1ccc(C(=O)COC(=O)C(Cc2c[nH]c3ccccc23)NC(=O)c2ccc(Br)cc2)cc1 (stereo not drawn)	16.8% (inactive)	–
CCOC(=O)c1cccc(NS(=O)(=O)c2cc(-c3cnc(C)o3)ccc2OC)c1	0.0337% (inactive)	–

Compound	activity change, negative = cytotoxic	Potency
CCOC(=O)c1cc2occc2n1CC(=O)N1CCN(C(=O)c2ccco2)CC1	1.25% (inactive)	–
COc1ccc(-c2cc(C(=O)Nc3sc4c(c3C(N)=O)CCCC4)no2)cc1	15.2% (inactive)	–
Cc1cc(=O)n(CC(=O)Nc2cccc([N+](=O)[O-])c2)c(-n2nc(C)cc2C)n1	-14.3% (inactive)	–
CCOC(=O)N1CCN(S(=O)(=O)c2ccc(C(=O)Nc3ccc(F)cc3F)cc2)CC1	–	4.61 µM (active)
CN(C)c1ccc(/C=N\Nc2ccc([N+](=O)[O-])cc2[N+](=O)[O-])cc1Cl	7.3% (inactive)	–
COc1ccccc1CNC(=O)C(Cc1ccccc1)NS(=O)(=O)c1ccc2c(c1)oc(=O)n2C (stereo not drawn)	0.116% (inactive)	–
CCN(CC)S(=O)(=O)c1nnc(NC(=O)COc2ccccc2Cl)s1	11.8% (inactive)	–
Cc1ccc(F)cc1S(=O)(=O)N1CCC(c2nc3ccccc3s2)CC1	-27.5% (inactive)	–
Cc1ccc(-n2c(SCC(=O)Nc3cccc(F)c3)nc3c(oc4ccccc43)c2=O)cc1C	-1.05% (inactive)	–
O=C(NCCNc1ccc([N+](=O)[O-])cc1Cl)c1ccccc1F	-1.36% (inactive)	–
COC(=O)c1sc2ncccc2c1-n1c(C)ccc1C	20.6% (inactive)	–
O=C(Cc1ccccc1)N/N=C/c1ccc(Cl)cc1Cl	0.793% (inactive)	–
COc1ccc(NC(=O)CN2CCCN(Cc3ccccc3)S2(=O)=O)cc1	-9.93% (inactive)	–
O=C(c1ccco1)N(Cc1cccs1)c1ccc(O)cc1	3.03% (inactive)	–
Cc1cc2c(cc1C)C(c1cccc(OC(C)C)c1)CC(=O)N2 (stereo not drawn)	–	inactive
O=C(CCS(=O)(=O)c1cc(Br)cc2c1N(C(=O)C1CC1)CC2)Nc1ccc(C(F)(F)F)cc1	4.76% (inactive)	–
CCCCCc1c(Cc2ccccc2)ncn1CCc1ccccc1OC	–	16.4 µM (active)
CC[C@H]1CN2CCc3cc(OC)c(OC)cc3[C@@H]2C[C@@H]1C[C@H]1NCCc2cc(OC)c(OC)cc21	–	0.259 µM (active)
CC(C)c1ccc2oc(-c3cc(NC(=O)c4cccs4)ccc3Cl)nc2c1	3.62% (inactive)	–
CC(C)(C)NC(=O)CSc1nc(-c2ccc(F)cc2)cc(C(F)(F)F)n1	4.09% (inactive)	–
O=C(Cn1nnc(-c2ccc3c(c2)OCO3)n1)NCc1ccco1	-9.57% (inactive)	–
CCOc1ccc(CC(=O)NCCc2csc3nc(-c4ccccc4F)nn23)cc1	0.131% (inactive)	–
COc1cccc(Cn2c(SCc3ccc(C(=O)N4CCC(C)CC4)cc3)nc3ccncc32)c1	3.38% (inactive)	–
CC(=O)c1cccc(NC(=O)c2nc(-c3ccccc3)n(-c3cccc(C)c3)n2)c1	-5.19% (inactive)	–
COc1ccc(CCNC(=O)c2cc3cccc4c3n2CC(C)S4)c(OC)c1OC (stereo not drawn)	-27.6% (inactive)	–

Compound	activity change, negative = cytotoxic	Potency
CC(=O)c1cccc(-c2cnc3c(NC=O)cc(-c4ccccc4Oc4ccccc4)cn23)c1	-2.94% (inactive)	–
O=C(c1cccc(Cl)c1)N1CCN(CCc2ccncc2)CC1	-4.29% (inactive)	–
CCOC(=O)c1cc2c(=O)n3ccccc3nc2n(Cc2ccco2)c1=NC(=O)c1ccc(F)cc1	13.8% (inactive)	–
COc1ccccc1CCNC(=O)C(=O)NCCC1CCCCN1S(=O)(=O)c1cccs1 (stereo not drawn)	-17.7% (inactive)	–
O=C(NCCC1CCCCN1S(=O)(=O)c1ccc(F)cc1)C(=O)NC1CC1 (stereo not drawn)	9.7% (inactive)	–
CCC(C)(C)c1ccc(OCC(=O)N(C)C)c(C(C)(C)CC)c1	–	16.4 µM (active)
COc1cccc(CNC(=O)c2ccc3c(Cl)c4c(nc3c2)CCCC4)c1	8.21% (inactive)	–
Cc1ccccc1OCCSc1nc2ccc(NC(=O)c3ccco3)cc2s1	-13.2% (inactive)	–
CN(Cc1ccccc1)S(=O)(=O)c1ccc(F)c(C(=O)Nc2cccc(Cl)c2Cl)c1	6.97% (inactive)	–
COCCNc1ncnc2c1ncn2[C@H]1CN(Cc2ccc(OC)cc2)C[C@@H](CO)O1	0% (inactive)	–
NS(=O)(=O)c1ccc2nc(NC(=O)COc3ccccc3)sc2c1	2.49% (inactive)	–
O=C(/C=C/c1ccc(Cl)cc1)N1CCN(c2ccccc2[N+](=O)[O-])CC1	6.08% (inactive)	–
COc1ccc(CNc2nc(-c3ccc(Cl)cc3)nn2C(=O)c2ccccc2)cc1	-6.28% (inactive)	–
CCn1c(C(O)c2cc(OC)ccc2OC)nc2ccccc21 (stereo not drawn)	11.1% (inactive)	–
COc1ccc(NC(=O)c2ccc3nc(C(C)C)oc3c2)cc1OC	-2.26% (inactive)	–
CC1(C(=O)Nc2cccnc2)Cc2c(-c3ccccc3)ccnc2O1 (stereo not drawn)	-2.18% (inactive)	–
COc1ccc(-c2c(C)cc3oc(=O)cc(-c4ccccc4)c3c2C)cc1C=O	0% (inactive)	–
CC(=O)c1ccc(NS(=O)(=O)c2ccc(-c3cc(C)no3)s2)cc1	5.1% (inactive)	–
O=C(NC1=CC(=O)c2ccccc2C1=O)c1ccccc1	–	16.4 µM (active)
CC(=NNC(=O)c1ccc2nc[nH]c2c1)c1ccc(Br)cc1	-11.4% (inactive)	–
CCCC1=Nc2cc(C(=O)NCc3ccco3)ccc2Sc2ccccc21	–	5.8 µM (active)
CCOC(=O)N1CCN(C(=O)COCc2cc(-c3ccc4c(c3)OCO4)on2)CC1	-9.83% (inactive)	–
CC(C)c1cc(C(=O)N/N=C/C(Br)=C/c2ccccc2)n[nH]1	–	10.3 µM (active)
CCOC(=O)C1CCN(C(c2ccc(F)cc2)c2sc3nc(-c4ccco4)nn3c2O)CC1 (stereo not drawn)	1.03% (inactive)	–
CCc1nc(C)ccc1OCC(=O)N(CC)CC	-4.05% (inactive)	–

Compound	activity change, negative = cytotoxic	Potency
COc1ccc(-c2nnc(SCC(=O)Nc3ccccc3C)o2)cc1OC	-8.33% (inactive)	–
Cc1oc2c(c1C(=O)Nc1ccc(F)c(F)c1)C1=NCCN1C=N2	16.5% (inactive)	–
CNC(=O)C(NC(=O)c1ccccc1)=C(C)C	-13% (inactive)	–
COc1cc(NS(=O)(=O)c2ccc3ccccc3c2)c2ncccc2c1	–	6.51 µM (active)
CN(Cc1cn(Cc2ccc(C(F)(F)F)cc2)nn1)C1CN(Cc2cn(Cc3ccc(C(F)(F)F)cc3)nn2)S(=O)(=O)C1 (stereo not drawn)	–	10.3 µM (active)
Fc1ccc2[nH]c3c(N4CCSCC4)ncnc3c2c1	–	5.17 µM (active)
CC(C)c1ccc(NC(=O)c2cc(S(=O)(=O)N3CCc4ccccc4C3)ccc2F)cc1	8.41% (inactive)	–
Cc1ccc(C(CC(=O)O)Nc2nc(N3CCCCC3)nc(N3CCCCC3)n2)cc1 (stereo not drawn)	-2.2% (inactive)	–
COc1ccccc1N1CCN(C(=O)C2CCN(S(=O)(=O)c3c(C)noc3/C=C/c3ccc(C)cc3)CC2)CC1	-0.427% (inactive)	–
COc1ccc(C2=Nn3c(nnc3-c3ccccc3OC)SC2)cc1OC1CCCC1	–	2.31 µM (active)
O=C(NCC(c1ccc(Cl)cc1)N1CCOCC1)c1ccccc1F (stereo not drawn)	-21.3% (inactive)	–
Cc1ccc(C)c(Cn2c(C)c(CNCc3ccc(F)cc3)c(C(=O)O)c2C)c1	5.57% (inactive)	–
COc1ccc(-c2onc(C)c2C)cc1S(=O)(=O)NCC1CCN(Cc2cccc(F)c2)CC1	-14.5% (inactive)	–
Cc1ccc(C(=O)N2c3ncnn3C3(CCCCC3)[C@@H]3CCCC[C@@H]32)cc1	-1.33% (inactive)	–
COc1cc(NC(=O)c2cc(C3CC3)nc3c2c(C)nn3-c2ccccc2)cc(OC)c1	2.42% (inactive)	–
CCN(CC)S(=O)(=O)c1ccc(N(C)CCc2ccc(OC)c(OC)c2)nc1	-18.5% (inactive)	–
CCc1ccc(NC(=O)CN2C(=O)COc3ccc(S(=O)(=O)N4CCCC4)cc32)cc1	12.8% (inactive)	–
Cc1ccc(C(=O)Nc2ccc3[nH]c(=O)c(=O)[nH]c3c2)cc1	11.4% (inactive)	–
CCN1CCN(C(c2ccc(C)cc2)c2c(O)cc(C)n(Cc3ccco3)c2=O)CC1 (stereo not drawn)	6.42% (inactive)	–
CCOc1ccc(NC(=O)C(CC(C)C)N2Cc3ccccc3C2=O)cc1 (stereo not drawn)	-18.3% (inactive)	–
Cc1ccc(NC(=O)Cn2nnc(C(=O)NCc3ccco3)c2N)c(C)c1	-2.38% (inactive)	–
O=C(CSc1nc(-c2cccc(F)c2)[nH]c1-c1ccccc1)Nc1ccc2c(c1)OCO2	1.92% (inactive)	–
COc1ccccc1NC(=O)c1cc(N2C(=O)C3C4CCC(C4)C3C2=O)ccc1Cl (stereo not drawn)	26.6% (inactive)	–
